Experimental data: PubChem BioAssay AID624263 (National Center for Advancing Translational Sciences (NCATS), 2012)
Several values for one entry are separate records, joined by “and”; a condition that tells them apart may be missing. Equal values may be shown once. Out of some 410,000 compounds screened, about 820 (0.2%) were called active. Inconclusive results (about 2%) are left out. Calls follow the shape of the dose curve; as a rule, active = well fitted activation curve with a large enough effect; inconclusive = small, poorly fitted or top-dose-only effect; inactive = flat fitted curve, though single readings scatter; cell line not stated here. What follows is part of a selection rich in actives, with near analogues and random picks from the rest. Where a call stands in place of a potency, no number is given. Some structures have more than one record in an assay (separate samples or runs), and their calls can disagree.

assay: A Quantitative High throughput Screen to Identify Chemical Modulators of PINK1 Expression; conditions: PINK1 immunofluorescence, high-content cytometry, 24 h; series mostly up to 76.6 µM; also: nearly all actives have a fitted effect of over 65% in size
Description: The overall goal of this project is to develop new tools for understanding and treating the mitochondrial basis for neurodegenerative disease such as Parkinson's disease (PD). The PINK1 campaign was developed from recent data pointing towards mitochondrial dysfunction as a major contributor to dopaminergic neuron loss. The discovery of PINK1/Parkin mediated mitophagy has highlighted the potential for mitochondrial quality control as a novel target for therapeutic intervention. […] A second aim of this project is the development of chemical probes to study the mechanics of mitochondrial quality control. As the PINK1/Parkin mitophagy pathway is a relative recent discovery, no specific chemical probes are available that modulate the process. Presently, only crude tools that cause nonspecific mitochondrial damage are available. To advance the understanding of mitophagy, specific, well characterized chemicals that target various steps of mitophagy regulation need to be developed. New chemical probes may have the ability to dynamically manipulate mitophagy in model organisms such as rodents and zebrafish, advancing our understanding of the process in development and disease. This HTS campaign seeks to discover an activator of PINK1 expression by modulation at the level of post-translational processing.
The PINK1 assay determines the amount and localization of PINK1 protein in a cell using a combination of immunofluorescence and cell staining. The goal of the assay is to determine small molecules that can increase the expression of Pink1 on or inside the cell's mitochondria (ideally without mitochondrial depolarization) using a stable cell line. Since PINK1 protein is rapidly degraded in un-perturbed cells, compounds that induce the enhancement of PINK1 protein expression are identified by determining PINK1 immunofluorescence in conjunction with a mitochondrial, cell, and nuclear marker post fixation. To facilitate rapid high content screening, the primary assay is run in a decision-based HTS mode where compound titration data collected by laser-scanning microplate cytometers is processed and only promising compound series are passed off for high content drill down.
1 Add cells to black, clear-bottom, low-base 1536-well plates 6 uL (250 cells/well)
2 Incubate in TC incubator (12 hours)
3 Pin compounds or DMSO controls 23 nL (5 concentrations per compound set)
4 Dispense CCCP to control columns
5 Incubate in TC incubator 24 hours
6 Aspirate media and fix cells (5 uL of fixative containing nuclear dye)
7 Incubate 15 minutes at RT
8 Wash in PBSTween (12 uL/well)
9 Wash in PBSTriton (12 uL/well)
10 Aspirate wash and add Blocking buffer (4 uL/well)
12 Aspirate block and add primary antibodies 3.5 (uL/well)
13 Incubate 12 hours at 10 degrees C
14 Wash in PBSTween-20 two times (12 uL/well)
15 Aspirate wash and add secondary antibodies (12 uL/well)
17 Wash in PBSTween (12 uL/well)
18 Wash in PBSTween with cell stain (12 uL/well)
19 Read plates on Acumen EX3 and determine Wells2Cells coordinates
Potency is read from the fitted curve at half-maximal effect.

| SMILES | Potency |
| --- | --- |
| CCN(CC)c1ccc(/C=C/c2c(C)cnc3ccc(C)cc23)cc1 | inactive |
| Cn1c(SCC(=O)Nc2cccc(O)c2)nnc1-c1ccc(S(=O)(=O)N2CCOCC2)cc1 | 14.1 µM (active) |
| CC(=O)c1ccc(NC(=O)CSc2nnc(NC(=O)Nc3ccccc3)s2)cc1 | inactive |
| Cc1ccc(NC(=O)CCCNC(=O)c2ccc(Cl)cc2)cc1S(=O)(=O)N1CCCCC1 | inactive |
| CN(C)c1ccc(C=Nc2ccc(/C=C/c3ccnc4ccccc34)cc2)cc1 | inactive |
| CC(=O)c1cccc(NC(=O)CSc2nc3c(c(=O)[nH]2)CCC3)c1 | inactive |
| O=C(C(=O)N1CCOc2ccc(CN3CCN(Cc4ccccn4)CC3)cc2C1)c1ccccc1 | inactive |
| C(=Nc1ccc(/C=C/c2ccnc3ccccc23)cc1)c1cc2c3c(c1)CCCN3CCC2 | inactive |
| CN(C)c1ccc(/C=N\Nc2ccc([N+](=O)[O-])cc2[N+](=O)[O-])cc1Cl | inactive |
| Cc1nn(Cc2ccc(F)cc2)c(C)c1NC(=O)c1cc(CC(C)C)on1 | inactive |
| Cc1cnc(-n2ncc(C(=O)N3CCN(C(C)C)CC3)c2-c2ccco2)nc1-c1ccc(F)cc1 | inactive |
| OCC(O)C(O)C(O)C(O)C=Nc1ccc(/C=C/c2ccnc3ccccc23)cc1 (configuration not stated) | inactive |
| CC(O)(COc1ccccc1)c1ccc2c(c1)CN(Cc1cn[nH]c1-c1ccc(F)cc1)CCO2 (configuration not stated) | inactive |
| C(=Nc1ccc(/C=C/c2ccnc3ccccc23)cc1)Nc1ccc(/C=C/c2ccnc3ccccc23)cc1 | inactive |
| O=C1NC(CC(=O)N2CCC(n3c(C4CCC4)nc4cccnc43)CC2)c2ccccc21 (configuration not stated) | inactive |
| Cc1c(C(=O)NCC2CCCN(C)C2)cnn1-c1nccc(-c2ccco2)n1 (configuration not stated) | inactive |
| O=C(c1cccc(Cn2cccn2)c1)N1CCOc2c(cc(-c3csc4ccccc34)cc2OC2CCOC2)C1 (configuration not stated) | inactive |
| COC(=O)[C@@H]1C[C@H](NC(=O)c2ccccc2C(F)(F)F)CN1Cc1cccc(O)c1 | inactive |
| O=[N+]([O-])c1ccccc1N/N=C1\CCc2ccccc21 | inactive |
| O=C(CNS(=O)(=O)c1ccc2ccccc2c1)Nc1ccc(F)c(F)c1F | inactive |
| CN(C)c1ccc(/C=C/c2sc3ccccc3[n+]2C)cc1 | 44.7 µM (active) |
| Cc1cc(C(=O)NCC2Cc3cccc(-c4cncnc4)c3O2)c(C)o1 (configuration not stated) | inactive |
| O=C(Nc1nnc(S(=O)(=O)N2CCOCC2)s1)c1cccc(Br)c1 | inactive |
| Cc1ccc(C)c(NC(=S)NNC(=S)Nc2ccc(C(C)C)cc2)c1 | 14.1 µM (active) |
| CN(C)c1ccc(CN2CCOc3ccc(CN4CCC(O)(c5cccnc5)CC4)cc3C2)cc1 | inactive |

| SMILES | Potency |
| --- | --- |
| CC(C)(C)c1ccc(C(=O)C[n+]2cccc3cc(Cl)ccc32)cc1 | inactive |
| CC1(C)Cc2ccccc2-c2c[nH]c(=O)n21 | inactive |
| CCCCn1c(SCC(=O)NCCc2ccc(OC)c(OC)c2)nc2c1c(=O)n(C)c(=O)n2C | 3.98 µM (active) |
| Cc1cc(-c2ccnc(-n3ncc(C(=O)NCCc4ccncc4)c3C)n2)c(C)s1 | inactive |
| O=C(CNc1cccc(S(=O)(=O)N2CCCCC2)c1)Nc1ccccc1F | inactive |
| Cc1[nH]c2c(C(=O)NCC3Cc4cccc(-c5cccnc5)c4O3)cccc2c1C (configuration not stated) | inactive |
| CCCCN(C)S(=O)(=O)c1ccc(C(=O)Nc2sc3c(c2C(N)=O)CC(C)(C)NC3(C)C)cc1 | inactive |
| Cc1ncc2c(c1CNS(=O)(=O)N(C)C)CCN(C(=O)c1ccccc1F)C2 | inactive |
| O=[N+]([O-])c1ccc(NS(=O)(=O)c2ccccc2)c(Cl)c1 | 39.8 µM (active) |
| Cc1nc2cc(NC(=O)[C@@H]3C[C@@H](Sc4ccccn4)CN3Cc3ccccc3C)ccc2s1 | inactive |
| COc1ccc2c(c1)CCc1cnc(-n3ncc(C(=O)NCc4cccnc4)c3C3CC3)nc1-2 | inactive |
| COC(=O)c1ccccc1-c1cc(C)cc2c1OC(CNC(=O)C1CCOC1)C2 (configuration not stated) | inactive |
| Cn1cccc1C(=O)N1CCC2(CC1)CN(c1cccc(-c3ccccc3)c1)C2 | inactive |
| Cc1ccc(NC(=O)COC(=O)C2CC2)cc1S(=O)(=O)N1CCOCC1 | inactive |
| COc1ccc2[nH]cc(CCNc3ncnc4ccc(-c5ccc(C(=O)N(C)C)cc5)cc34)c2c1 | inactive |
| N#Cc1cccc(-c2ccc3ncnc(NCc4cccs4)c3c2)c1 | inactive |
| CC12CCC(C(=O)N(CCC#N)CCC#N)(CC1=O)C2(C)C (configuration not stated) | 5.01 µM (active) |
| COc1cc(=O)n2c(c1C(=O)NC(C)c1ccco1)CCN(Cc1cc(C)cc(C)c1)CC2 (configuration not stated) | inactive |
| CCN(CC)/[N+]([O-])=N/OCOC(=O)Cc1c(C)n(C(=O)c2ccc(Cl)cc2)c2ccc(OC)cc12 | inactive |
| O=C(Nc1nnc(S(=O)(=O)N2CCCc3ccccc32)s1)c1cccc(F)c1 | inactive |
| OCC1CCCN(c2nc3cc4c(cc3cc2CNCc2cccs2)OCO4)C1 (configuration not stated) | inactive |
| COc1ccc2c(c1)c(=Cc1ccc(N(C)C)cc1)c1cc(-c3ccccc3)[n+](C)n12 | inactive |
| COc1ccc(/C=C/c2ccccn2)cc1OC | inactive |
| CN(c1ccc2nc3ccccc3c(=O)n2n1)C1CCCCC1 | inactive |
| N#C/C(=C/c1ccc(N2CCCCC2)o1)C(=O)NCCc1c[nH]c2ccccc12 | 11.2 µM (active) |

| SMILES | Potency |
| --- | --- |
| CCOC(=O)c1c(NC(=O)c2ccc(S(=O)(=O)N(CC)CC)cc2)sc2c1CCCCC2 | inactive |
| CC(C)S(=O)(=O)c1csc(NC(=O)Nc2ccc(Cl)cc2)c1Cl | 15.8 µM (active) |
| Cc1cc(-c2ccnc(-n3ncc(C(=O)NC(C)(C)CO)c3C3CC3)n2)c(C)s1 | inactive |
| COc1ccc(CCNc2ncnc3sc(C(=O)N4CCCC4)c(C)c23)cc1OC | inactive |
| CCC1(C2CCN(C(=O)c3cccc(F)c3F)CC2)NC(=O)N(CCc2scnc2C)C1=O (configuration not stated) | inactive |
| COc1ccc2c(c1)NC(=O)C2CC(=O)N1CCOc2c(cc(-c3cnc4ccccc4c3)cc2OC)C1 (configuration not stated) | inactive |
| C/C=C/NNC(=O)Cc1ccc(OC)cc1 | inactive |
| O=[N+]([O-])c1ccc(O)c(/C=N/Nc2ccccc2[N+](=O)[O-])c1 | 20 µM (active) |
| COc1cc(=O)n2c(c1C(=O)N(C)Cc1nonc1C)CCN(C(=O)c1ccc(C)cc1C)CC2 | inactive |
| Cc1ccc(-c2ccnc(-n3ncc(C(=O)N(C)Cc4cccc5ncccc45)c3C3CC3)n2)o1 | inactive |
| COc1c2c(cc3occ(-c4ccc5c(c4)OCO5)c(=O)c13)OC(C)(C)C=C2 | inactive |
| O=Nc1c(O)cc(O)c2ccccc12 | inactive |
| CSc1nsc(NC(=O)Nc2ccccc2)n1 | 22.4 µM (active) |
| O=C(CCCn1c(SCC(=O)c2ccc(F)cc2)nc2ccccc2c1=O)NCc1ccco1 | 15.8 µM (active) |
| O=C(Nc1nnc(S(=O)(=O)N2CCCCCC2)s1)c1cccc(Br)c1 | inactive and 28.2 µM (active) |
| COc1cc(-c2cccnc2)cc2c1OCCN(C(=O)Cc1csc(C)n1)C2 | inactive |
| COc1cc(=O)n2c(c1C(=O)NC(C)c1ccco1)CCN(C(=O)c1cn3ccc(C)cc3n1)CC2 (configuration not stated) | inactive |
| Cc1cccc(OCC(O)CN2CCN(S(=O)(=O)c3ccc(C)cc3C)CC2)c1 (configuration not stated) | inactive |
| Cc1nc2cnc(N3CCNCC3)nc2n(Cc2ccc(F)cc2)c1=O | inactive |
| CCCCN(C)c1nnc(NC(=O)Nc2ccc(Br)c(C)c2)s1 | inactive |
| OC(COc1ccc(F)cc1Cl)CN1CCc2ccccc2C1 (configuration not stated) | inactive |
| O=C(CCc1ccccc1)Nc1ncc([N+](=O)[O-])s1 | 20 µM (active) |
| COc1ccc(C2=NOC(C(=O)NCc3ccco3)C2)cc1OC (configuration not stated) | 12.6 µM (active) |
| CC(C)Cc1cc(C(=O)NCCc2ccccc2)no1 | inactive |
| COc1ccc(C)cc1N1C(=O)[C@@H]2C[C@H]1CN2Cc1cccc(OC)c1O | inactive |

| SMILES | Potency |
| --- | --- |
| CCC1CN(CCNC(=O)c2cccnc2C)Cc2cc(OC)ccc2O1 (configuration not stated) | inactive |
| O=C(c1cn(CC2CCCN(Cc3cc4ccccc4s3)C2)nn1)N1CCCC1 (configuration not stated) | inactive |
| CN(C(=O)CSc1nnc(NC(=O)Nc2ccccc2)s1)c1ccccc1 | inactive |
| COc1ccccc1-c1ccc(C(=O)N(C)C(C)c2ccon2)c(N2CCN(c3ccccc3F)CC2)n1 (configuration not stated) | inactive |
| COc1ccccc1CNC(=O)C1CCN(c2nc3ccccc3o2)CC1 | 2.82 µM (active) |
| CC(=O)c1ccc(F)c(-c2cc(C)cc3c2OC(CNC(=O)Cc2c[nH]c4ccccc24)C3)c1 (configuration not stated) | inactive |
| CCCS(=O)(=O)NCc1c(C)ncc2c1CCN(C(=O)c1ccc(F)c(F)c1)C2 | inactive |
| Cc1ccc(CNC(=O)Nc2nnc([C@H]3C[C@H](O)[C@@H](CO)O3)s2)cc1 | inactive |
| O=C(N/N=C/c1cccc2cccnc12)[C@H]1C[C@@H]1c1ccccc1 | inactive |
| O=C(NCC1Cc2cc(F)cc(-c3cnccn3)c2O1)C1COc2ccccc2O1 (configuration not stated) | inactive |
| CCCOc1ccc(F)cc1-c1cc(C(=O)Nc2ccc(F)c(Cl)c2)[nH]n1 | 39.8 µM (active) |
| COCc1c(C(=O)NC2CCCCC2)cnn1-c1nccc(-c2ccccc2OC)n1 | inactive |
| CC(=O)c1ccc(NC(=O)C(C)NCc2ccc(Cl)cc2)cc1 (configuration not stated) | inactive |
| O=C(Nc1ncc([N+](=O)[O-])s1)C1COc2ccccc2O1 (configuration not stated) | 44.7 µM (active) |
| COCC1CCCN(Cc2ccc3c(c2)CN(C(=O)c2ccnn2C)CCO3)C1 (configuration not stated) | inactive |
| N#Cc1ccc[n+](CC(=O)c2ccc(O)c(O)c2)c1 | inactive |
| COc1ccc(Oc2ncc3nc(-c4ccc(F)cc4)c(=O)n(C)c3n2)cc1 | inactive |
| Cc1ccc(C(=O)Nc2nc(-c3ccccc3)ns2)cc1 | inactive |
| CC(=O)N1CCC(N(C(=O)Nc2ccc(Cl)cc2)C(C)C)CC1 | inactive |
| Cc1cccc2c3c(ccc12)C1=C(C(=O)C3=O)C(C)CO1 (configuration not stated) | inactive |
| COc1cc(C)c(CN2CCc3nnc(C(C)NC(=O)c4cccnc4)n3CC2)cc1C (configuration not stated) | inactive |
| CCC1CN(CCNC(=O)c2ccsc2)Cc2cc(OC)ccc2O1 (configuration not stated) | inactive |
